Mtb betalactam = beta-lactam sensitization of Mtb H37Rv | M. tuberculosis H37Rv growth with meropenem, percent inhibition | inhibition, % at 25 µM | 0.27% of 330,000 active | AID 434955; call rule not given here;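 also: growth measured after seven days incubation then overnight dye step; 0% = bacteria only wells and 100% = bacteria with antibiotic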
Rv3671c protease = inhibitors of M. tuberculosis serine protease Rv3671c. P9WHR9. inhibition, % at 5.96 µM. 0.048% of 320,000 active; in the data active = inhibition above about 38%;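 also: extracellular domain of Rv3671c used as enzyme; 0% = enzyme with DMSO and 100% = no enzyme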
FBA Mtb inh = inhibitors of M. tuberculosis fructose-bisphosphate aldolase; inhibition, % at 1 µM; purified M. tuberculosis FBA, fluorescence read-out; AID 588726; 2.3% of 360,000 active; P9WQA3;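 also: 0% = vehicle and 100% = reference inhibitor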
Target sequence (P9WQA3 whole entry, looked up): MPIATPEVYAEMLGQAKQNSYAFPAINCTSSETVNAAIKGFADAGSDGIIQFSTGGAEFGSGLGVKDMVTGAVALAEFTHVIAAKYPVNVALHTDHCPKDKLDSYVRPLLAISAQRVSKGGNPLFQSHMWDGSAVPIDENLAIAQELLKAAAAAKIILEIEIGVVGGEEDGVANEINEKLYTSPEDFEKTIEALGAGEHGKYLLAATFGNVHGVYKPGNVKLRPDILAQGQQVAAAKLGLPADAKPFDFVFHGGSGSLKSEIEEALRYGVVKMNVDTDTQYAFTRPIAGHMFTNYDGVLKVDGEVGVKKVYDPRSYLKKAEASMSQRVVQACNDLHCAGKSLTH
Mtb UGM inh = blocks M. tuberculosis UGM enzyme; purified UGM, fluorescence polarization probe displacement; P9WIQ1; 0.06% of 320,000 active; inhibition, % at 10 µM; in the data active = inhibition above about 10%, passing the limit was not always enough
RecA intein inh = inhibitors of M. tuberculosis RecA intein splicing; cell-free RecA intein splicing, fluorescence; inhibition, % (concentration not given with the values); 0.75% of 290,000 active; AID 2221; in the data active = inhibition above about 30%;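 also: 0% = vehicle wells and 100% = reference inhibitor control wells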
GDH-TPI counter-1 = inhibits GDH-TPI coupling enzymes, artifact for Mtb FBA screen; GDH-TPI coupled enzyme counterscreen, NADH absorbance; inhibition, % at 4.8 µM; 1.2% of 360,000 active; in the data active = inhibition above about 30%;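 also: 0% = DMSO wells and 100% = wells lacking the enzyme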
Mtb FBA inh conf = confirmation of M. tuberculosis fructose-bisphosphate aldolase inhibitors | shares compounds with FBA Mtb inh | purified M. tuberculosis FBA, fluorescence read-out | inhibition, % at 1 µM | 78% of 5,600 active;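 also: 0% = vehicle wells and 100% = reference inhibitor wells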
GDH-TPI counter-2 = counter-screen for M. tuberculosis FBA inhibitors: GDH-TPI coupled enzyme inhibition | shares compounds with FBA Mtb inh | 81% of 5,600 active | inhibition, % at 1 µM | GDH-TPI coupled enzyme counterscreen, fluorescence; in the data active = inhibition above about 10%
The depositor's hits bear a star. A selection: hits, their analogues and other compounds. The true share with any hit is near 4%. Rule as the data show it, unless noted: active = inhibition above about 27%; inactive = the rest.

O=c1oc2cc(OCCO)ccc2c2c1CCCC2 was read as Mtb betalactam 0.0, Rv3671c protease 6.0, FBA Mtb inh 59.5*, Mtb UGM inh 2.2, RecA intein inh 0.1, GDH-TPI counter-1 4.6, Mtb FBA inh conf 73.7* and GDH-TPI counter-2 56.6*.
`O=C(c1ccco1)N1CCN(C(=O)c2cccn3c(=O)c4c5c(sc4nc23)CCCC5)CC1` gave FBA Mtb inh 33.6*, GDH-TPI counter-1 27.7, Mtb FBA inh conf 188.8* and GDH-TPI counter-2 145.1*.
`COCc1cc(C)nc(NC2CCCCC2)c1C#N` gave Mtb betalactam -0.3, Rv3671c protease 3.1, FBA Mtb inh 84.8*, Mtb UGM inh -2.4, GDH-TPI counter-1 10.6, Mtb FBA inh conf 81.3* and GDH-TPI counter-2 67.2*.
For CC(C)OP(=O)(CCP(=O)(OC(C)C)OC(C)C)OC(C)C the results were Mtb betalactam -8.2, Rv3671c protease 9.2, FBA Mtb inh 2.3, Mtb UGM inh 2.5, RecA intein inh -1.3 and GDH-TPI counter-1 4.8.
O=C(NCc1ccccn1)c1cc(-c2ccc(-c3ccccc3)cc2)nc2ccccc12 was read as Mtb betalactam 57.1, Rv3671c protease -45.3, FBA Mtb inh 36.9*, Mtb UGM inh 0.3, RecA intein inh 6.6, GDH-TPI counter-1 16.3, Mtb FBA inh conf 20.2 and GDH-TPI counter-2 14.7*.
For CCN(C[C@H]1N[C@@](CC)(C(=O)OC)[C@H]2C(=O)N(Cc3ccccc3)C(=O)[C@@H]12)C(=O)C1CCCCC1 the results were Mtb betalactam 3.0, Rv3671c protease -4.9, FBA Mtb inh 0.2, Mtb UGM inh -1.4 and GDH-TPI counter-1 9.4.
Screening CNC(=O)CSc1nnc(-c2ccccc2F)n1CCc1ccccc1 returned Mtb betalactam -0.6, Rv3671c protease 5.2, FBA Mtb inh -2.2, Mtb UGM inh 1.9, RecA intein inh -1.7 and GDH-TPI counter-1 4.9.
Screening CCCC1C2CN(C(C)C)CC=C2C(C#N)=C(N)C1(C#N)C#N (configuration not stated) returned Mtb betalactam -3.1, Rv3671c protease 8.2, FBA Mtb inh 45.8*, Mtb UGM inh 13.3*, RecA intein inh -100.2, GDH-TPI counter-1 15.7, Mtb FBA inh conf 25.9 and GDH-TPI counter-2 28.6*.
For CCCN(CC(=O)Nc1ccccc1C)C(=O)c1ccc2c(c1)S(=O)(=O)N=C1CCCCCN12 the results were Mtb betalactam 0.4, Rv3671c protease 0.0, FBA Mtb inh 3.8, Mtb UGM inh -0.1 and GDH-TPI counter-1 -3.6.
O=C(NCc1ccccn1)c1ccc2c(c1)N(Cc1ccccc1)CCS2 was read as Mtb betalactam 0.2, Rv3671c protease 2.1, FBA Mtb inh 93.6*, Mtb UGM inh -0.9, RecA intein inh 2.3, GDH-TPI counter-1 7.2, Mtb FBA inh conf 3.0 and GDH-TPI counter-2 0.1.
Screening CC1=CC2=NC(=O)CC(C)(C(=O)N(CC(=O)NC3CCCC3)Cc3ccccc3)N2C=C1 (configuration not stated) returned Mtb betalactam -4.3, Rv3671c protease -0.9, FBA Mtb inh 69.1*, Mtb UGM inh -1.4, RecA intein inh -2.7, GDH-TPI counter-1 8.0, Mtb FBA inh conf 9.4 and GDH-TPI counter-2 4.1.
Screening CN(CC(=O)Nc1ccc(F)cc1)C(=O)c1cc(-c2ccco2)nc2ccccc12 returned Mtb betalactam -8.1, Rv3671c protease 5.0, FBA Mtb inh 30.0*, Mtb UGM inh 3.9, RecA intein inh 2.9, GDH-TPI counter-1 11.7, Mtb FBA inh conf active and GDH-TPI counter-2 active.
`CN(C(=O)c1ccc(C#N)cc1)c1nnc(-c2ccccn2)s1` gave FBA Mtb inh 5.0, RecA intein inh 0.6 and GDH-TPI counter-1 0.6.
Screening CC(C)c1ccc(-c2nn(-c3ccccc3)cc2C(=O)NCC2CCCO2)cc1 (configuration not stated) returned Mtb betalactam 5.6, Rv3671c protease 5.8, FBA Mtb inh 0.7, Mtb UGM inh -1.9, RecA intein inh 0.9 and GDH-TPI counter-1 -5.3.
Screening COC1(OC)N=C(N)C2(C#N)C(c3ccccc3)NC(C)=CC12C#N (configuration not stated) returned Mtb betalactam 0.4, Rv3671c protease 3.8, FBA Mtb inh 61.6*, Mtb UGM inh -0.3, RecA intein inh -8.6, GDH-TPI counter-1 -2.0, Mtb FBA inh conf active and GDH-TPI counter-2 active.
CN(Cc1ccccc1)C(=O)c1csc([C@@H]2O[C@H](CO)[C@H](O)[C@H](O)[C@H]2O)n1 was read as FBA Mtb inh -0.6 and GDH-TPI counter-1 8.4.
For CCn1c(=O)c(C(=O)NCCc2ccccc2)c(O)c2ccccc21 the results were Mtb betalactam -4.8, Rv3671c protease -16.4, FBA Mtb inh 4.0, Mtb UGM inh -1.6, RecA intein inh 4.1 and GDH-TPI counter-1 -2.8.
Screening Cc1nnc(SCC(=O)NCC(=O)Nc2ccc(F)c(F)c2F)n1Cc1ccccc1 returned Mtb betalactam 13.7, Rv3671c protease -2.2, FBA Mtb inh 5.8, Mtb UGM inh 5.5, RecA intein inh 3.0 and GDH-TPI counter-1 -2.5.
CCOc1ccccc1-c1nc2c([nH]1)c(=O)n(C)c(=O)n2C was read as Mtb betalactam -5.4, Rv3671c protease -2.7, FBA Mtb inh 39.2*, Mtb UGM inh 2.1, RecA intein inh 1.2, GDH-TPI counter-1 16.8, Mtb FBA inh conf 94.1* and GDH-TPI counter-2 82.1*.
CC(=O)c1ccc(N2C(=NC(=O)C3CCCCC3)SC3CS(=O)(=O)CC32)cc1 (configuration not stated) was read as Mtb betalactam 2.8, Rv3671c protease -2.6, FBA Mtb inh 1.3, Mtb UGM inh 0.9, RecA intein inh -1.5 and GDH-TPI counter-1 5.6.
COc1ccc(C(C)=O)cc1CN1C(=O)C(C)ON=C1c1ccccn1 (configuration not stated) was read as FBA Mtb inh 1.7 and GDH-TPI counter-1 5.3.
For CCCc1cc(=O)oc2cc(C)cc(OC(C)C(=O)NCC(O)c3ccccc3)c12 (configuration not stated) the results were Mtb betalactam 2.7, Rv3671c protease -0.1, FBA Mtb inh 75.7*, Mtb UGM inh -0.3, RecA intein inh -0.2, GDH-TPI counter-1 1.7, Mtb FBA inh conf 2.9 and GDH-TPI counter-2 0.1.
For CC(C)(C)OC(=O)N1CCC[C@H]1C(=O)N/N=C/c1ccc2nccnc2c1 the results were Mtb betalactam -2.4, Rv3671c protease 2.1, FBA Mtb inh -0.5, Mtb UGM inh -0.5, RecA intein inh -2.5 and GDH-TPI counter-1 8.6.
COc1cc(-c2nc3ccccn3c2NCc2ccccc2)ccc1SC1CCCCC1 was read as Mtb betalactam 67.0, Rv3671c protease -2.5, FBA Mtb inh 44.9*, Mtb UGM inh -1.8, RecA intein inh -1.3, GDH-TPI counter-1 11.8, Mtb FBA inh conf 83.8* and GDH-TPI counter-2 51.6*.

Assay outcomes: PubChem, several laboratories
